Results on 42 sequences are retold here after the supplement of paper PMC3545927.

For this test, the target named is furin, P09958. The experiment in a line: furin cleavage Z-score vs untreated control; higher = more cleavage, active = 3.5 or more, inactive = 1 or less, 8 variable residues between constant flanks. The essentials: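 Purified furin cleaved 8-mer peptides that were fused to a cDNA oligonucleotide and held on magnetic beads by their N-terminus. Each 0.01 ml reaction used a 1:10 enzyme:substrate ratio in 50 mM HEPES pH 7.5 with CaCl2 and NaCl and ran 7.5, 15 or 30 min. Released DNA was adapter-tagged by PCR and sequenced, and read counts gave abundance. The cleavage Z-score came from log counts against furin-free reactions, lowess-adjusted and scaled by median absolute deviation.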
Chain of furin, P09958 (P09958 whole entry, the tested form may be a part): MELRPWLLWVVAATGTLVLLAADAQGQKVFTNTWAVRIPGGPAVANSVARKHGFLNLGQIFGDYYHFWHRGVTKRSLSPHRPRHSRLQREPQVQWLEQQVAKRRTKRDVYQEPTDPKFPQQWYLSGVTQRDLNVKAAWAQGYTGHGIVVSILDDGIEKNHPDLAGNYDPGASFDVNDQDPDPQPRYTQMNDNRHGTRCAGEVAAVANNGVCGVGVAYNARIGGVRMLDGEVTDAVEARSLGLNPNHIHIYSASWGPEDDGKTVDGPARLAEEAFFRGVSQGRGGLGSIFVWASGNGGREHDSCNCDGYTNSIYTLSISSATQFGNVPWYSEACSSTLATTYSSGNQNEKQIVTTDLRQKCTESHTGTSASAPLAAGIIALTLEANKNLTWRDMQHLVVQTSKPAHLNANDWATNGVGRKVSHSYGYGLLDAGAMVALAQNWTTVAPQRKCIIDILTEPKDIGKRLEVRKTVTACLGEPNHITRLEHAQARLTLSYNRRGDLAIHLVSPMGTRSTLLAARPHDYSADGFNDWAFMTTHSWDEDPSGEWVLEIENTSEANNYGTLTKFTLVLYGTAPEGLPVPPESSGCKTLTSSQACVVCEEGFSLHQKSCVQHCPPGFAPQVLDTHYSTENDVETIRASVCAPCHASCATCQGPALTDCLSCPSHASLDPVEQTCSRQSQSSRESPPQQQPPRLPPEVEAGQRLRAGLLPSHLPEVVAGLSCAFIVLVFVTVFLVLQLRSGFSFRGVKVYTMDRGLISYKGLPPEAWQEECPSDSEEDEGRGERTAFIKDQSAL

The list shows a part of the results. The hit rate among all sequences tested is not known here.

For the sequence CADSVIDCNTAGNASASA [HC885], the “furin cleavage Z-score” value by setting is: (7.5 min) 0.968 (inactive); (15 min) 0.824 (inactive); (30 min) 1.02.
Taken in the same sequence, the figures for CAASGVLTTSAGNASASA [HC1511] were -1.03 (inactive), -0.000581 (inactive) and -0.909 (inactive).
In the same order, the values of CAMEECSQHYAGNASASA [HC1769] are 0.65 (inactive), 1.28 and 2.12.
Taken in the same sequence, the figures for CAGVPPLRAWAGNASASA [HC1617] were 0.794 (inactive), 0.986 (inactive) and 0.446 (inactive).
For the sequence CARKPRDLELAGNASASA [FS-2038], the “furin cleavage Z-score” value by setting is: (7.5 min) 8.14 (active); (15 min) 11 (active); (30 min) 10.9 (active).
Taken in the same sequence, the figures for CARKSRDMEIAGNASASA [FS-2980] were 0.641 (inactive), -0.334 (inactive) and 1.3.
Taken in the same sequence, the figures for CARKPRDYTIAGNASASA [FS-2695] were 0.48 (inactive), 0.851 (inactive) and 3.93 (active).
Taken in the same sequence, the figures for CAVTPIDTTIAGNASASA [HC1436] were -0.162 (inactive), -2.25 (inactive) and -0.263 (inactive).
With CAQPEYDLELAGNASASA [HC1548], the “furin cleavage Z-score” value (7.5 min) stood at 1.74, the “furin cleavage Z-score” value (15 min) was 0.744 (inactive) and the “furin cleavage Z-score” value (30 min) was 0.874 (inactive).
Taken in the same sequence, the figures for CARKPRPLDPAGNASASA [FS-2563] were 1.12, 0.612 (inactive) and 0.941 (inactive).
In the same order, the values of CAAAVTSPLTAGNASASA [HC1058] are 0.302 (inactive), -1.38 (inactive) and -0.302 (inactive).
Taken in the same sequence, the figures for CARNSTGLYHAGNASASA [HC258] were 0.587 (inactive), -0.804 (inactive) and -0.846 (inactive).
For the sequence CATTALVMAQAGNASASA [HC325], the “furin cleavage Z-score” value (7.5 min) is 0.431 (inactive), the “furin cleavage Z-score” value (15 min) was -0.525 (inactive) and the “furin cleavage Z-score” value (30 min) is -0.108 (inactive).
Taken in the same sequence, the figures for CAMETCSQHLAGNASASA [HC1718] were -0.505 (inactive), 1.16 and 2.25.
Taken in the same sequence, the figures for CARLGRSIDDAGNASASA [FS-2275] were 5.11 (active), 6.98 (active) and 5.82 (active).
In the same order, the values of CARLKREIEKAGNASASA [FS-2431] are 9.68 (active), 9.27 (active) and 9.19 (active).
For the sequence CARLKRSRLKAGNASASA [FS-1741], the “furin cleavage Z-score” value is 3.6 (active) (7.5 min), 6.18 (active) (15 min) and 7.33 (active) (30 min).
Take CARLRKDQLKAGNASASA [FS-2432]: the “furin cleavage Z-score” value was -0.25 (inactive) (7.5 min), 0.106 (inactive) (15 min) and 1.29 (30 min).
In the same order, the values of CARLKRNQEKAGNASASA [FS-2707] are -0.221 (inactive), 0.44 (inactive) and 1.38.
Consider CARLKRYHSQAGNASASA [FS-2156], for which the “furin cleavage Z-score” value by setting is: (7.5 min) 1.21; (15 min) -0.314 (inactive); (30 min) 1.6.
In the same order, the values of CARLGRIVDRAGNASASA [FS-1737] are -0.217 (inactive), -0.37 (inactive) and 0.14 (inactive).
CARLKRNIGYAGNASASA [FS-1962]: the “furin cleavage Z-score” value was 4.52 (active) (7.5 min), 7.71 (active) (15 min) and 8.24 (active) (30 min).
In the case of CARLRRPIGKAGNASASA [FS-3160], the “furin cleavage Z-score” value reads like this: (7.5 min) -0.962 (inactive); (15 min) -0.579 (inactive); (30 min) -1.27 (inactive).
In the same order, the values of CAIVPCHRPSAGNASASA [HC2304] are 0.422 (inactive), 0.63 (inactive) and 0.055 (inactive).
Taken in the same sequence, the figures for CAGKSTKVPAAGNASASA [HC778] were 1.37, 0.655 (inactive) and -0.125 (inactive).
Taken in the same sequence, the figures for CAEMTTPCSGAGNASASA [HC1966] were -0.105 (inactive), -0.176 (inactive) and -0.555 (inactive).
Regarding CASSEANAEDAGNASASA [HC1365], the “furin cleavage Z-score” value reads like this: (7.5 min) -1.29 (inactive); (15 min) -2.48 (inactive); (30 min) -1.24 (inactive).
Consider CAVAGALVAFAGNASASA [HC1090], for which the “furin cleavage Z-score” value by setting is: (7.5 min) 1.08; (15 min) -1.61 (inactive); (30 min) -0.599 (inactive).
For CARLKRFSMVAGNASASA [FS-2705], the “furin cleavage Z-score” value reads like this: (7.5 min) 1.5; (15 min) 0.596 (inactive); (30 min) 2.46.
Taken in the same sequence, the figures for CARLTRSNSKAGNASASA [FS-1750] were -0.152 (inactive), 1.68 and -1.49 (inactive).
Taken in the same sequence, the figures for CARLKRSPDKAGNASASA [FS-2277] were 9.81 (active), 12.1 (active) and 8.68 (active).
Taken in the same sequence, the figures for CARSKRRKYSAGNASASA [FS-2380] were 0.793 (inactive), -0.279 (inactive) and 0.723 (inactive).
For the sequence CARSGRVVGSAGNASASA [FS-3235], the “furin cleavage Z-score” value is -1.67 (inactive) (7.5 min), 0.0813 (inactive) (15 min) and 0.573 (inactive) (30 min).
In the case of CARSKKIFGSAGNASASA [FS-2405], the “furin cleavage Z-score” value was -1.12 (inactive) (7.5 min), -0.175 (inactive) (15 min) and 0.546 (inactive) (30 min).
Taken in the same sequence, the figures for CARSKRDVGSAGNASASA [FS-2379] were 11.6 (active), 11.3 (active) and 8.54 (active).
In the same order, the values of CALATRSFGSAGNASASA [HC1334] are -0.496 (inactive), 0.424 (inactive) and -0.551 (inactive).
As to CARSKRDGSEAGNASASA [FS-1868], the “furin cleavage Z-score” value by setting is: (7.5 min) 3.53 (active); (15 min) 5.29 (active); (30 min) 5.43 (active).
Taken in the same sequence, the figures for CARAGRDVGSAGNASASA [FS-1989] were 2.62, 3.76 (active) and 2.8.
In the same order, the values of CARSYRGISSAGNASASA [FS-2093] are 1.39, -0.63 (inactive) and 0.639 (inactive).
In the same order, the values of CAHIDLLVGSAGNASASA [HC291] are -0.513 (inactive), -1.31 (inactive) and -1.06 (inactive).
In the case of CARSKRDISSAGNASASA [FS-3083], the “furin cleavage Z-score” value runs as follows: (7.5 min) 9.51 (active); (15 min) 11.2 (active); (30 min) 9.07 (active).
Taken in the same sequence, the figures for CASTPCSAFLAGNASASA [HC2547] were -0.397 (inactive), -0.0879 (inactive) and 0.628 (inactive).
